Test results taken from PubChem BioAssay (NCI).
Where “and” joins values, the source holds several entries; their conditions need not be identical. Equal entries are not always repeated. The panel holds about 83,000 compounds, 20% with a hit somewhere; the sample as a whole holds those more often.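 Negative percent growth values reflect cell death: -40 means 40% of the cells present at the start died, and -100 means all died.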 Values without a mark were called inactive. Calls of active or inactive are those of the source. Starred links: 1 amine or outer side, 2 acyl side, 3 side chain; linkers in the order of their positions; H or OH if unused. Positions of bridges follow the written chain, without caps; N, C: chain ends. Non-standard residues stand in square brackets, D forms with d. Residues, ends and D or L forms follow the SMILES beside them. Chains are numbered I, II in the order given. Actinocin(9to1) = Cc1c2oc3c(C)ccc(C(=O)[*:1])c3nc-2c(C(=O)[*:2])c(N)c1=O; aThr = C[C@H](O)[C@H](N)C(=O)O; NMeV = CN[C@H](C(=O)O)C(C)C; Sar = CNCC(=O)O

System: PC-3 prostate
Assay: NCI-60 one-dose screen, 48 h (100 = growth as untreated, 0 = no growth, -100 = all killed)
Settings: 0.0025 µM
Description: Growth inhibition of the PC-3 human tumor cell line is measured as a screen for anti-cancer activity. Cells are grown in 96 well plates and exposed to the test compound for 48 hours. Compounds are tested at a single concentration, which is 10^-5 M for most compounds. The reported endpoint is percent growth (GI% or GIPRCNT), where numbers from 0 - 100% represent growth inhibition, and numbers from -100% - 0 represent cell death. For example, a value of 40 represents 60% growth inhibition. A value of 0 means no net growth occurred over the course of the experiment. A value of -40 indicates 40% of cells at the beginning of the experiment died by the end of the experiment. A value of -100 means all cells are dead at the end of the experiment.
NCI-60 Human Tumor Cell Lines Screen was performed using the standard one-dose NCI protocol, which is described in more detail at https://dtp.cancer.gov/discovery_development/nci-60/default.htm.
Compounds with GIPRCNT values below 10 were considered active. Activity score was based on GIPRCNT using the following formula: […]
Score is 0 for GIPRCNT values of 100 or above, 50 for GIPRCNT values of 0, and 100 for GIPRCNT values of -100.

| SMILES | growth |
| --- | --- |
| Cc1c2oc3c(C)ccc(C(=O)N[C@@H]4C(=O)N[C@H](C(C)C)C(=O)N5CCC[C@H]5C(=O)N(C)CC(=O)N(C)[C@@H](C(C)C)C(=O)O[C@H]4C)c3nc-2c(C(=O)N[C@@H]2C(=O)N[C@H](C(C)C)C(=O)N3CCC[C@H]3C(=O)N(C)CC(=O)N(C)[C@@H](C(C)C)C(=O)O[C@H]2C)c(N)c1=O (I: [aThr][dV]P[Sar][NMeV] / II: [aThr][dV]P[Sar][NMeV]; ester I:1-I:C, II:1-II:C; linker I:N-II:N via Actinocin(9to1)) | 42.8% |

Same assay, conditions: 10 µM

| SMILES | growth |
| --- | --- |
| S=c1[nH]nc(Cc2ccccc2)c(=S)[nH]1 | 89.1% |
| CCCCCCCCCCCCCCCCCN | 92.3% |
| Cc1cc(NCCCN(C)C)c2ccc3c(ccc4c(NCCCN(C)C)cc(C)nc43)c2n1 | -56.3% (active) |
| O=C(/C(=C/c1ccccc1)CBr)c1ccccc1 | 74.8% |
| Cc1c2oc3c(C)ccc(C(=O)N[C@@H]4C(=O)N[C@H](C(C)C)C(=O)N5CCC[C@H]5C(=O)N(C)CC(=O)N(C)[C@@H](C(C)C)C(=O)O[C@H]4C)c3nc-2c(C(=O)N[C@@H]2C(=O)N[C@H](C(C)C)C(=O)N3CCC[C@H]3C(=O)N(C)CC(=O)N(C)[C@@H](C(C)C)C(=O)O[C@H]2C)c(N)c1=O (I: [aThr][dV]P[Sar][NMeV] / II: [aThr][dV]P[Sar][NMeV]; ester I:1-I:C, II:1-II:C; linker I:N-II:N via Actinocin(9to1)) | 0.295% (active) |
| CN(C)CCC(=O)c1c[nH]c2ccccc12 | 84.3% |
| O=c1[nH]cc(F)c(=O)[nH]1 | 73.6% and 75.1% |
| CSc1ccc2c(c1)C(N1CCN(C)CC1)Cc1ccccc1S2 (configuration not stated) | 26.5% |
| BrC/C=C/C[P+](c1ccccc1)(c1ccccc1)c1ccccc1 | 22.4% |
| Cc1cnc(/C=N\NC(N)=S)c2cccc(N)c12 | 29% |
| CN1CCN(c2ccc3nc(-c4ccc5nc(-c6ccc(O)cc6)[nH]c5c4)[nH]c3c2)CC1 | 69.7% |
| Nc1ccc2cc(Br)c3ccccc3c2c1 | 65.2% |
| N#C/C(=C1C=C/C(=N\O)C(Cl)=C\1)c1ccccc1 | 14.5% |
| COc1cc(C(C)(C)C)cc(OC)c1C(O)(c1c(OC)cc(C(C)(C)C)cc1OC)c1c(OC)cc(C(C)(C)C)cc1OC | -86.8% (active) |

Same assay, conditions: 25 µM

| SMILES | growth |
| --- | --- |
| O=c1[nH]cc(F)c(=O)[nH]1 | 58.2% |

Same assay, conditions: 50 µM

| SMILES | growth |
| --- | --- |
| O=c1[nH]cc(F)c(=O)[nH]1 | 64.8% |
